Assay outcomes from PubChem BioAssay.
SW480 rereplic: A quantitative high throughput screen for small molecules that induce DNA re-replication in SW480 colon adenocarcinoma cells; SW480 DNA re-replication, Hoechst DNA content imaging, 48 h; AID 624297, 2012; 340,000 tested, 1.8% active; Potency, µM (doses to about 46.1 µM), for the others: at the highest dose re-replication activation, actives largely listed as activators; note: % of control where 0% means no effect; nearly all actives have a fitted effect of over 55% in size
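Per well, 250 cells were exposed to pinned compound for 48 hr. Nuclear DNA was visualised with Hoechst (40 min, 37 C) and total object intensity recorded by fluorescence scanning.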
A-T KAP1 phos: qHTS Assay for Identifying a Potential Treatment of Ataxia-Telangiectasia | F2112 A-T fibroblasts, KAP-1 phosphorylation AlphaLISA; neocarzinostatin DNA damage 30 min before lysis | Potency, µM (titrated, usually from 57.5 µM), for inactives: top-dose activation, usual class: activators | 320,000 tested, 0.19% active | AID 485349, 2010; note: % of control where 0% means no effect; nearly all actives have a fitted effect of over 45% in size
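ATM-like activity read as KAP-1 phosphorylation via AlphaLISA donor/acceptor antibody pairs after lysis and 6 hr at 25C. Cells were ATM-null patient fibroblasts (F2112, hTERT), dosed 60 min, then exposed to the DSB inducer NCS for 30 min.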
Integrin act MD: qHTS for Activators of Integrin-Mediated Alleviation for Muscular Dystrophy; alpha7betagal myoblasts, beta-gal FDG fluorescence, 48 h; Potency, µM (doses to about 38.3 µM), inactives show at the top dose activation, usual class: activators; 350,000 tested, 0.064% active;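 note: 100% = response of the positive control SU9516; nearly all actives have a fitted effect of over 60% in size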
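alpha7betagal+/- myoblasts (passage 13, 250/well) treated 48 h at 37C with compounds at 1:260 dilution of DMSO stock. Lysed, then beta-galactosidase activity read as FDG fluorescence (ex 480/em 540) after 30 min, with pre-read for autofluorescence.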
MCF10A rereplic: A quantitative high throughput screen for small molecules that induce DNA re-replication in MCF 10a normal breast cells. AID 624296, 2012. MCF 10A DNA re-replication, Hoechst nuclear intensity, 48 h. Potency, µM (titrated, usually from 46.1 µM), for inactives: at the highest dose activity, positive = re-replication, most hits filed as activators. 350,000 tested, 2.9% active; note: % of control where 0% means no effect; nearly all actives have a fitted effect of over 50% in size
Mito fusion act: qHTS Assay for Small Molecule Inhibitors of Mitochondrial Division or Activators of Mitochondrial Fusion; AID 485298, 2010; Potency, µM (titrated, usually from 46.1 µM), inactives show top-dose growth rescue (activation), hits mostly activators; S. cerevisiae fusion-defective mutant growth rescue, CellTiterGlo 48 h; 320,000 tested, 0.23% active; note: % of control where 0% means no effect; nearly all actives have a fitted effect of over 45% in size
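Yeast fusion mutant, YPEG (non-fermentable carbon), compound, 48 h at 37C non-permissive; CellTiterGlo added, 10 min RT, luminescence read. Rescued growth = division inhibition.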
Starred values were filed as active, the others as inactive; ? = inconclusive; / = no result given; [ ] = dose if it differs, or a comment. An excerpt weighted towards active compounds, which were near 4.2% of everything screened. Calls come from the whole dose curve; as a rule, active = well fitted activation curve with a large enough effect; inconclusive = small, poorly fitted or top-dose-only effect; inactive = no such curve, though single readings can be large or run the other way. Potency is the fitted concentration of half-maximal effect.

SMILES	SW480 rereplic	A-T KAP1 phos	Integrin act MD	MCF10A rereplic	Mito fusion act
Cc1ccc(CNc2ncnc3c2cnn3C2CCCCO2)cc1 (stereo not drawn)	3%	/	10%	12%	/
COC(=O)c1sc(C(C)(C)C)cc1CSc1ccccc1	-3%	15%	-18%	1%	5%
Cc1nnc(SCC(=O)NCC2CCCO2)n1Cc1ccccc1 (stereo not drawn)	4%	9%	13%	-9%	/
CN1C(=O)/C(=C/c2ccccc2F)Sc2ccc(C(=O)NCC3CCCO3)cc21 (stereo not drawn)	?	4%	13%	?	33%
COc1ccc(Nc2cc(C)c3ccc(O)cc3n2)cc1	?	12%	0%	?	-24%
CCCCCCCCCCCCCCCC(=O)Nc1ccn(C2OC(CO)C(O)C2O)c(=O)n1 (stereo not drawn)	2.6µM*	/	-14%	-6%	/
O=C(Nc1ccc(S(=O)(=O)Nc2cnc3ccccc3n2)cc1)c1ccc([N+](=O)[O-])cc1Cl	-18%	-19%	45%	?	2%
CCOC(=O)N/N=C\c1cccc(OC)c1	16%	12%[11.5 µM]	3%	-53%	-2%
CCc1cccc(NC(=O)CCCSc2nc3ccccc3[nH]2)c1	2%	4%	10%	10%	4%
Cc1ccsc1/C=N\NC(=O)c1n[nH]c2c1CCC2	13µM*	8%	8%	8.2µM*	-2%
CCOc1ccc(-n2nnnc2SCC(=O)c2ccccc2)cc1	?	7%	-26%	4.1µM*	-4%
O=C(CCC(=O)Nc1ccc(F)cc1)N/N=C/c1ccc(O)cc1O	9.2µM*	-2%	3%	38%	-6%
Nc1c(C(=O)Nc2ccc(Cl)cc2)sc2nc(N3CCOCC3)c3c(c12)CCCC3	16%	4%	-11%	2.1µM*	0%
O=C(Cc1ccc(-c2ccccc2)cc1)NCc1ccccc1	1.3µM*	-2%	25%	0.12µM*	0%
COc1ccccc1CNc1cc(C)ccn1	13%	-4%	2.5µM*	-11%	-6%
CCOc1ccc(C(C)NC(=O)Cc2ccccc2)cc1OCC (stereo not drawn)	15µM*	0%	22%	-6%	-11%
Cc1[nH]c(=O)n(C(C)C)c(=O)c1Br	-7%	/	6%	-28%	/
CC1=CC2=NC(=O)/C(=C\c3cccn3CCOc3cc(C)cc(C)c3)C(=N)N2O1	3%	-7%	2%	?	20µM*
C=CC(C)(C)c1c2occc2c(O)c2ccc(=O)oc12	?	3%	-6%	?	/
CCc1ccc2nc(SCC(=O)N3CC(=O)Nc4ccccc43)c(C#N)cc2c1	?	1%	-24%	8.2µM*	14%
CCOc1ccc(C(=O)C2CCN(CC(=O)Nc3ccccc3N3CCOCC3)CC2)cc1	?	-4%	-24%	7.3µM*	24%
Cc1ccc(S(=O)(=O)N(CC(=O)Nc2ccccc2C(=O)O)c2cccc(Cl)c2C)cc1	/	3%	-23%	16µM*	7%
CC(Oc1ccc2c(c1)c1ccnc3c4ccccc4c(=O)n2c13)C(=O)NCCN1CCOCC1 (stereo not drawn)	?	8%	-30%	1.6µM*	-6%
Cc1noc(C)c1COc1ccccc1C(=O)NC(C)CCc1ccccc1 (stereo not drawn)	4.1µM*	/	35%	-1%	/
O=C1Nc2cc(C(=O)NCCCN3CCOCC3)ccc2S/C1=C/c1ccccc1F	?	-7%	-58%	?	-3%
SMILES	SW480 rereplic	A-T KAP1 phos	Integrin act MD	MCF10A rereplic	Mito fusion act
CC(=O)c1sc(N/N=C\c2ccc(Br)cc2)nc1C	?	11%	-33%	18µM*	-7%
CCn1c2ccccc2c2nnc(SCc3ccccc3)nc21	-8%	14%	-24%	5%	16µM*
COCC(C)NC(=S)NCCc1ccc(Cl)cc1Cl (stereo not drawn)	?	-4%	?	?	0%
CC1NC(=O)c2cccnc2-n2c1nc1cc(F)c(F)cc1c2=O (stereo not drawn)	/	/	2%	/	/
Cc1ccc(NC(=O)CSc2nc3ccccc3c(=O)n2CCCN2CCCCC2)cc1Cl	-3%	-3%	-73%	23µM*	-1%
Cc1ccc(C(=O)Nc2ncccc2O)o1	16%	16%	15%	1%	7%
c1ccc(CSc2ncnc3c2ncn3C2CCCCO2)cc1 (stereo not drawn)	-30%	/	31%	-9%	/
Cc1c(C(=O)N/N=C/c2c(O)ccc3ccccc23)nnn1-c1nonc1N	0.73µM*	3%	-24%	-1%	2%
c1ccc(-c2nnc(-c3ccco3)o2)cc1	0%	3%	-11%	5%	0%
CCOC(=O)C1CCN(C(=O)c2cc3cc(Cl)ccc3[nH]2)CC1	-4%	7.9µM*	?	-3%	-11%
CCOC(=O)c1c(NC(N)=O)sc(C)c1C	-22%	3%	-20%	3%	16%
Cc1ccc(S(=O)(=O)N2CCN(C(=O)COC(=O)CCOc3ccc(C(C)(C)C)cc3)CC2)cc1	18µM*	4%	-18%	4%	15%
Cc1cccc(-c2noc(-c3ccccc3C(=O)NCc3ccco3)n2)c1	-10%[9.22 µM]	39%	-24%	-5%	14%
COc1ccccc1/C=C/c1nc(S(=O)(=O)c2ccccc2)c(N2CCC(C(N)=O)CC2)o1	18µM*	14%	3%	?	35µM*
CCCCn1c(N)c(N(CCOC)C(=O)c2ccc(S(=O)(=O)N3CCCCCC3)cc2)c(=O)[nH]c1=O	-2%	4%	-2%	-1%	-15%
CCOC(=O)C1=CN(CC2CCCO2)C=C(C(=O)OCC)C1c1ccccc1C(F)(F)F (stereo not drawn)	15µM*	15%	0%	13µM*	1%
Cc1ccc(C(=O)CN(CCC(=O)O)S(=O)(=O)c2ccc([N+](=O)[O-])cc2)cc1	-49%	8%	5%	-2%	-6%
O=C1N=C2SCCN2/C1=C\c1ccc(Cl)cc1	2%	-5%	25%	18µM*	3%
O=C(NCC(c1cccs1)N1CCOCC1)c1ccc(Cl)nc1 (stereo not drawn)	?	3%	-12%	18µM*	2%
Fc1ccc(C2CC(c3ccco3)=NN2c2ccccc2)cc1 (stereo not drawn)	21µM*	?	9%	0.92µM*	9%
CC(C)[C@H](N)c1nnc2n1N=C(c1ccc(Cl)cc1)CS2	-22%	12%	?	-9%	2%
COc1nc(N)nc(NC(=O)c2cccs2)c1N=O	5.2µM*	/	-12%	21µM*	/
CCN(CC)C(NC(=O)c1ccccc1)C(=O)c1ccccc1 (stereo not drawn)	-6%	14%	-15%	2%	7%
CC(C)c1ccc2c(c1)C1(NN=C(c3ccccc3)S1)C(=O)N2 (stereo not drawn)	8.2µM*	-7%	-42%	1.3µM*	-8%
